This is an account of results in the OligoGym collection.
Note: reference of the scale not given here.

The first assay concerns the target DOCK1. The assay is described as follows: pooled miR-30 sensor sort-seq; sequence = guide strand. The conditions noted are these: shRNA.
Turning to TATCATTTCGAACATCACCAGG, the sensor-assay potency score (higher = more potent) was -1.26.

TTCGTAACGTGTAACCTCGGTA yielded a sensor-assay potency score (higher = more potent) of -0.19.

Sequence TAACAGTCTCAAACCAGCGTGG showed a sensor-assay potency score (higher = more potent) of -0.364.

TTGGAGACACACCTCAACCAAC yielded a sensor-assay potency score (higher = more potent) of -1.22.

TTATACATCATCACTACACAGC gave a sensor-assay potency score (higher = more potent) of -0.419.

Sequence TAACACTTTGTACTGTTCGTCT displayed a sensor-assay potency score (higher = more potent) of -0.198.

Regarding TTTCGTAACGTGTAACCTCGGT, the sensor-assay potency score (higher = more potent) amounted to 0.0583.

The target in a further assay is DOK4. The assay is described as above. Particulars: shRNA.
The sequence TCTAGCTCTGAGTCGCAGGTGA returned a sensor-assay potency score (higher = more potent) of -0.0163.

ATAGTGTCTTGTACCACTCCTC had a sensor-assay potency score (higher = more potent) of -0.442.

Turning to TAGCAGGATGAATCTGTTGAGG, the sensor-assay potency score (higher = more potent) is -1.03.

TTGCTGATCTCAGTCACCTTGG gave a sensor-assay potency score (higher = more potent) of -0.109.

On to TAGCTCTGAGTCGCAGGTGAAG, for which the sensor-assay potency score (higher = more potent) was -1.6.

For the sequence TTCCCCAGCATCACACATCCGG, the sensor-assay potency score (higher = more potent) is -0.865.

Consider TCTGAGTCGCAGGTGAAGGTAC, for which the sensor-assay potency score (higher = more potent) was -0.935.

On to TTCTTCTCCATTTCCAGCAGGA, for which the sensor-assay potency score (higher = more potent) came to 0.267.

TTGAGGAGGTCTGTTTCCGAGC displayed a sensor-assay potency score (higher = more potent) of -1.09.

As for TTCTCCCAGACTGATGTCGTTG, the sensor-assay potency score (higher = more potent) is -1.27.

Consider TTTAGCAGGATGAATCTGTTGA, for which the sensor-assay potency score (higher = more potent) turned out to be 0.432.

On to TAGTGTCTTGTACCACTCCTCT, for which the sensor-assay potency score (higher = more potent) is -0.903.

The target of the next assay is DPEP3. The assay is described as above. Particulars: shRNA.
In turn, TTTGAGAGCTGTTCAGACCTTC returned a sensor-assay potency score (higher = more potent) of 0.484.

In the case of TACATGTGGTGTCTGAACTTGG, the sensor-assay potency score (higher = more potent) was -0.261.

On to TTGGTGGAACTCTCTGCCCATG, for which the sensor-assay potency score (higher = more potent) was -1.6.

For the sequence TCAACAAATTGTCACACACAGC, the sensor-assay potency score (higher = more potent) is -1.21.

In the case of ATTCTTGTAACGCTGTCTCAGG, the sensor-assay potency score (higher = more potent) is -0.648.

For the sequence ATGTGGTGTCTGAACTTGGTGG, the sensor-assay potency score (higher = more potent) is -0.807.

ATTTCGCAGGTTAACATCCTGA: the sensor-assay potency score (higher = more potent) is -0.609.

As to TGAAGCTCTTCCTCGCTCCAGC, the sensor-assay potency score (higher = more potent) is -0.659.

The sequence AAGCACATTCTTGTAACGCTGT yielded a sensor-assay potency score (higher = more potent) of 0.352.

Sequence TGAACTTGGTGGAACTCTCTGC came in with a sensor-assay potency score (higher = more potent) of 0.129.

Regarding AAATTGTCACACACAGCTCTGG, the sensor-assay potency score (higher = more potent) is -0.275.

Regarding TTGTCTGAAGACCCGCAGCAGG, the sensor-assay potency score (higher = more potent) was -1.57.

TTCCACTTGTCTGAAGACCCGC showed a sensor-assay potency score (higher = more potent) of -0.394.

A further assay has as its target DPM2. The description is as above. The conditions noted are these: shRNA.
In turn, TAGGTGAAGATGATCAGGCTAA registered a sensor-assay potency score (higher = more potent) of 0.29.

As to TAGTAGGTGAAGATGATCAGGC, the sensor-assay potency score (higher = more potent) turned out to be 0.327.

Regarding TTGGTCTTCAGCATCACATAGG, the sensor-assay potency score (higher = more potent) was -0.278.

For ATGAACAGTCCCACAAACAGGA, the sensor-assay potency score (higher = more potent) was -0.342.

TACTTGTGGATGACATGCTGAC displayed a sensor-assay potency score (higher = more potent) of -0.0583.

TCCCACAAACAGGAGCAGCAGG yielded a sensor-assay potency score (higher = more potent) of -1.71.

As to TTCAGCATCACATAGGAGATGA, the sensor-assay potency score (higher = more potent) was -0.473.

The sequence ATACTTGTGGATGACATGCTGA gave a sensor-assay potency score (higher = more potent) of -0.113.
